A selection: hits, their analogues and other compounds. The true share with any hit is near 19%.
DT40 TDP1 CPT = qHTS for Inhibitors of human tyrosyl-DNA phosphodiesterase 1 (TDP1): qHTS in cells in presence of CPT; Potency, µM (titrated, usually from 46.2 µM), for the others: top-dose activity change, negative = growth inhibition, usual class: inhibitors; 420,000 tested, 12% active; chicken DT40 Tdp1-/-;hTDP1 cells + 20 nM CPT, ATP luminescence, 48 h; note: nearly all actives have a fitted effect of over 55% in size
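Cell growth measured by CellTiter-Glo luminescence after a minimum 48 h, 37 C compound exposure with 20 nM CPT in Tdp1-knockout DT40 cells stably expressing hTDP1, seeded 400/well; qHTS titration format.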
KB-V1 cytotox = qHTS assay for MDR1-selective chemotherapeutics: Primary screen using the drug-selected MDR subline cells KB-V1. KB-V1 MDR cells viability, CellTiter-Glo, 72 h. Potency, µM (highest dose often 46.1 µM), actives largely listed as cytotoxic. 400,000 tested, 3.4% active; note: nearly all actives have a fitted effect of over 60% in size
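Readout: CellTiter-Glo luminescence, 10 min after addition. Cells: KB-V1 MDR subline, 72 h at 37 degrees C with compound. Analysis: corrected, normalized data fitted to concentration-effect curves.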
KB-3-1 tox = qHTS assay for MDR1-selective chemotherapeutics: Primary screen using the parental adenocarcinoma cell KB-3-1; Potency, µM (doses to about 46.1 µM), actives largely listed as cytotoxic; KB-3-1 viability, CellTiter-Glo ATP luminescence, 72 h; 400,000 tested, 1.4% active; note: nearly all actives have a fitted effect of over 60% in size
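Parental KB-3-1 viability, qHTS format: 72 h compound exposure, 37 °C; CellTiter-Glo; media-only wells and DMSO plates as controls; concentration-effect fits on corrected data.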
HT1080 IDH1KD tx = qHTS for induction of synthetic lethality in tumor cells producing 2HG: qHTS for the HT-1080-IDH1KD cell line | HT-1080 IDH1 knockdown viability, ATP luminescence, 48 h | Potency, µM (doses to about 46.1 µM), inactives show at the top dose activity, negative = toxicity, hits mostly cytotoxic | 360,000 tested, 2% active | AID 686971, 2013;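 note: 0% = DMSO wells and -100% = cell-free medium wells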
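In this qHTS, HT-1080 cells depleted of IDH1 are exposed for 48 h at 37 °C to compound titrations. Toxicity is scored from CellTiter-Glo luminescence, with DMSO as full viability and medium alone as none.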
HT1080-NT tox = qHTS for induction of synthetic lethality in tumor cells producing 2HG: qHTS for the HT-1080-NT fibrosarcoma cell line | HT-1080-NT fibrosarcoma viability, CellTiter-Glo ATP luminescence, 48 h | Potency, µM (titrated, usually from 46.1 µM), without a hit: at the highest dose activity, negative = less viability, usual class: cytotoxic | 360,000 tested, 1.6% active | AID 686970, 2013;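 note: NT is the 2HG producing partner of a matched IDH1 knockdown line; 0% = DMSO-treated cells and -100% = media-only wells without cells; nearly all actives have a fitted effect of over 55% in size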
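A 48-hour cytotoxicity screen used HT-1080-NT cells plated 2 hours before compound delivery. ATP-based CellTiter-Glo luminescence measured viability, normalized to DMSO and no-cell controls.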
TDP1 cell noCPT = qHTS for Inhibitors of human tyrosyl-DNA phosphodiesterase 1 (TDP1): qHTS in cells in absence of CPT; 420,000 tested, 15% active; Potency, µM (highest dose often 46.2 µM), for the others: top-dose activity change, negative = growth inhibition, usual class: inhibitors; DT40 Tdp1-/- hTDP1 cells, no CPT, ATP luminescence, 48 h; note: nearly all actives have a fitted effect of over 55% in size
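Cells were dispensed at 400 per well, compounds added by pin tool, plates incubated ≥48 hr at 37 °C, then CellTiter-Glo added for 30 min at room temperature before luminescence reading. Line: DT40 Tdp1-/- complemented with hTDP1; camptothecin omitted.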
Starred values were filed as active, the others as inactive; i = inactive; ? = inconclusive; . = not tested or not shown; [ ] = another dose, or the depositor's remark. Calls come from the whole dose curve; as a rule, active = well fitted curve in the direction sought with a large enough effect; inconclusive = small, poorly fitted or top-dose-only effect, or another doubt; inactive = no such curve, though single readings can be large; an effect the other way counts as inactive or inconclusive. Unless noted, % is set by controls: 0 for no effect and ±100 for the full control effect; potency is the fitted concentration of half-maximal effect.

SMILES	DT40 TDP1 CPT	KB-V1 cytotox	KB-3-1 tox	HT1080 IDH1KD tx	HT1080-NT tox	TDP1 cell noCPT
COc1ccccc1NC(=O)CSc1oc(-c2ccccc2)nc1S(=O)(=O)c1ccccc1	20.6µM*	i	i	.	.	16.4µM*
CCOC(=O)N1CCN(c2ncnc3c2[nH]c2ccc(OC)cc23)CC1	?	14.6µM*	i	-20.2%	-8.5%	23.1µM*
CC(C)Nc1ncnc2c1ncn2[C@H]1CN(Cc2ccc3c(c2)OCO3)C[C@@H](CO)O1	-0.8%	i	i	0.0%	13.0%	-11.9%
O=C(NCc1cccnc1)c1cc(C2CCCCN2S(=O)(=O)c2cccc3cccnc23)on1 (stereo not drawn)	11.6µM*	i	i	10.5%	7.8%	?
O=C(CP(=O)(c1ccccc1)c1ccccc1)Nc1cccc(CP(=O)(c2ccccc2)c2ccccc2)c1	?	i	i	?	?	23.1µM*
Cc1ccc(S(=O)(=O)N2CCCc3cc(NS(=O)(=O)c4cc(F)ccc4F)ccc32)cc1	23.1µM*	i	?	.	.	18.4µM*
Cc1cc(Cl)ccc1OCC(=O)N(Cc1ccco1)Cc1ccco1	?	.	.	.	.	23.1µM*
COc1cccc(N2CCN(CC(=O)NC3=Nc4ccccc4N=C(C)C3c3ccccc3)CC2)c1 (stereo not drawn)	?	?	i	-6.5%	-7.2%	?
COc1ccccc1-n1c(=S)sc2c(=O)n(Cc3ccco3)c(SC)nc21	-10.5%	14.6µM*	i	-1.1%	-5.4%	-12.4%
CC[n+]1ccnc2ccccc21	2.24µM*	?	i	.	.	2.82µM*
Cc1ccc2nc(NC(=O)C3CCCN(S(=O)(=O)c4cccnc4)C3)sc2c1 (stereo not drawn)	23.1µM*	i	i	-18.8%	-14.3%	16.4µM*
O=C(NC1CCCCC1)c1cccc2c1C(=O)c1ccc(N3CCC(Cc4ccccc4)CC3)cc1S2(=O)=O	?	i	i	8.1%	10.2%	-26.1%
O=C(CSc1nc2c([nH]c3ccccc32)c(=O)n1-c1cccc(C(F)(F)F)c1)N1CCCC1	3.0%	?	i	.	.	-0.1%
CCOC(=O)C1CCCN(C(=O)c2cc(-c3ccccc3)nc3ccccc23)C1 (stereo not drawn)	0.2%	i	i	-1.3%	-2.3%	4.0%
COc1ccc(Br)cc1/C(C)=N/NC1=NCCN1	8.2µM*	?	?	?	-5.8%	14.6µM*
CCN(CC)c1ccc(/C=N/N=C(c2ccccc2)c2ccccc2)c(O)c1	?	?	i	-22.6%	-6.1%	20.6µM*
CCCOc1cccc(C(=O)N(Cc2ccccc2)C2CCS(=O)(=O)C2)c1 (stereo not drawn)	-4.5%	?	i	5.5%	3.9%	?
C=CCN(C(=O)C1CSC2(C)CCC(=O)N12)c1nc(-c2ccccc2)cs1 (stereo not drawn)	18.4µM*	i	i	-22.0%	-6.6%	23.1µM*
CCOC(=O)c1c(C)[nH]c(C)c1S(=O)(=O)N(C)CC(=O)Nc1ccc(CC)cc1	-26.8%	?	i	.	.	-19.6%
COc1ccc(N2CCN(C(=O)CCNC(=O)c3ccc(C(C)(C)C)cc3)CC2)cc1	18.4µM*	i	i	-1.2%	0.9%	?
CCOc1ccc(CCNC(=O)C2Cc3ccccc3N2C(=O)CC)cc1 (stereo not drawn)	-27.2%	i	i	.	.	-22.5%
CC(C)Cn1c(C(C)C)nc([N+](=O)[O-])c1S(=O)(=O)c1ccc(F)cc1	2.31µM*	?	?	7.08µM*	3.55µM*	3.26µM*
CCCc1ccc(OCc2ccc(C(=O)N3CCN(c4ccccn4)CC3)o2)c(OC)c1	?	3.66µM*	i	?	?	20.6µM*
O=C(CNC(=O)c1cccc(-n2cnnn2)c1)Nc1ccc(F)c(F)c1	-9.2%	i	i	-1.3%	-5.4%[9.24 µM]	-5.8%
Cc1ccc(C)c(NCCCCCCCC(=O)O)c1	-19.5%	i	i	1.8%	28.9%	1.5%
SMILES	DT40 TDP1 CPT	KB-V1 cytotox	KB-3-1 tox	HT1080 IDH1KD tx	HT1080-NT tox	TDP1 cell noCPT
FC(F)(F)c1ccccc1-c1cncnc1NCCN1CCOCC1	1.03µM*	.	.	.	.	1.46µM*
COc1cccc(NC(=O)CSc2nc3ccccc3c(=O)n2CCCC(=O)N2CCCC2)c1	-19.6%	2.59µM*	i	-11.1%	-12.3%	?
S=C(Nc1ccc(Cl)c(Cl)c1)NC1CCCCC1	?	16.4µM*	18.4µM*	?	10µM*	18.4µM*
N#Cc1ccccc1CN1C(=O)c2ccccc2Sc2ccc(C(=O)OCc3ccco3)cc21	.	?	i	.	.	.
COc1cccc(N2CCN(CC(=O)Nc3nnc(-c4ccccc4)s3)CC2)c1	23.1µM*	i	i	?	-19.1%	20.6µM*
COc1ccc(/C=C(\NC(=O)c2ccc(OC)cc2)C(=O)N2CCCCC2)cc1	-29.9%	i	i	4.1%	-4.0%	-6.6%
CC(C)Nc1cc(C(F)(F)F)nc(-c2ccccn2)n1	18.4µM*	i	?	0.5%	2.8%	18.4µM*
O=C(NCc1ccc(F)cc1)c1noc2c1CCCC2	-22.0%	i	i	-16.6%	-15.9%	?
COc1ccc([C@@H]2CC(=O)[C@@H]3CN(S(=O)(=O)c4ccc(C)cc4)[C@H](c4cccc(Cl)c4)C[C@@H]3N2S(=O)(=O)c2ccccc2)cc1	-6.1%	i	i	25.2%	22.3%	-15.0%
Fc1ccc(CNc2ccn3nc(-c4ccccc4)cc3n2)cc1	?	i	i	?	?	?
COc1ccccc1OCc1ccc(C(=O)NCCN(C)C)o1	5.5%	i	i	5.6%	5.2%	13.3%
COc1cc(C)ccc1S(=O)(=O)NC(=O)Cn1nnc(COc2ccc3c(c2)CCCC3)c1C	0.1%	?	i	0.0%	8.3%	0.3%
COc1ccc(Cl)cc1NC(=O)Cn1c(=O)n2nc(-c3ccccc3)nc2c2ccccc21	-4.9%	.	.	.	.	-23.7%
COc1ccc(CCNCc2c(C(=O)O)c(C)n(Cc3cccc(Cl)c3)c2C)c(OC)c1OC	?	i	i	.	.	-15.0%
O=C(Nc1ccccc1Cl)OCC#CCOC(=O)Nc1ccccc1Cl	-22.6%	i	i	6.1%	11.8%	-0.4%
